According to PubChem BioAssay (NCI):
Compounds without any hit were thinned out: in the full panel of roughly 83,000, 20% have a hit.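 A percent growth of 40 corresponds to 60% growth inhibition; 0 means no net growth; -100 means all cells died. Active threshold: below 10.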 Unmarked numbers belong to inactive results. Active and inactive are the calls of the source.

What was measured:
Experiment in all cases: NCI-60 one-dose screen, 48 h (100 = growth as untreated, 0 = no growth, -100 = all killed)
Conditions in all cases: 10 µM unless noted
SK-MEL-2 melanoma = tested on: SK-MEL-2 melanoma
EKVX NSCLC = tested on: EKVX NSCLC
SN12C renal = tested on: SN12C renal
UO-31 renal = tested on: UO-31 renal
TK-10 renal = tested on: TK-10 renal
ACHN renal = tested on: ACHN renal
CAKI-1 renal = tested on: CAKI-1 renal
A498 renal = tested on: A498 renal
CCRF-CEM leukemia = tested on: CCRF-CEM leukemia
MOLT-4 leukemia = tested on: MOLT-4 leukemia
SR leukemia = tested on: SR leukemia
RPMI-8226 leukemia = tested on: RPMI-8226 leukemia
OVCAR-8 ovarian = tested on: OVCAR-8 ovarian
OVCAR-5 ovarian = tested on: OVCAR-5 ovarian
OVCAR-4 ovarian = tested on: OVCAR-4 ovarian
SK-OV-3 ovarian = tested on: SK-OV-3 ovarian
IGROV1 ovarian = tested on: IGROV1 ovarian
OVCAR-3 ovarian = tested on: OVCAR-3 ovarian
HS 578T breast = tested on: HS 578T breast
NCI/ADR-RES ovarian = tested on: NCI/ADR-RES ovarian

| SMILES | growth (SK-MEL-2 melanoma) | growth (EKVX NSCLC) | growth (SN12C renal) | growth (UO-31 renal) | growth (TK-10 renal) | growth (ACHN renal) | growth (CAKI-1 renal) | growth (A498 renal) | growth (CCRF-CEM leukemia) | growth (MOLT-4 leukemia) | growth (SR leukemia) | growth (RPMI-8226 leukemia) | growth (OVCAR-8 ovarian) | growth (OVCAR-5 ovarian) | growth (OVCAR-4 ovarian) | growth (SK-OV-3 ovarian) | growth (IGROV1 ovarian) | growth (OVCAR-3 ovarian) | growth (HS 578T breast) | growth (NCI/ADR-RES ovarian) |
| --- | --- | --- | --- | --- | --- | --- | --- | --- | --- | --- | --- | --- | --- | --- | --- | --- | --- | --- | --- | --- |
| NC(=O)c1ccc(NC(=O)c2oc3ccccc3c2-c2cnn(-c3ccccc3)c2)cc1 | 61.5% [50 µM] | 7.54% [50 µM] (active) | 14.7% [50 µM] | -1.76% [50 µM] (active) | 44.5% [50 µM] | -11.1% [50 µM] (active) | -29.4% [50 µM] (active) | 16.4% [50 µM] | 73.1% [50 µM] | 61.2% [50 µM] | 15.9% [50 µM] | 17.6% [50 µM] | 13.4% [50 µM] | -6.33% [50 µM] (active) | -30.5% [50 µM] (active) | 62.4% [50 µM] | 10.6% [50 µM] | 1.08% [50 µM] (active) | 5.15% [50 µM] (active) | -3.84% [50 µM] (active) |
| COc1ccc(C2=NN(C(=O)c3cc(OC)c(OC)c(OC)c3)C(c3ccc(N(C)C)cc3)C2)cc1 (stereo not given) | 66.5% | 35.6% | 31.3% | 19.4% | 56.5% | 25.8% | 39.1% | -1.92% (active) | 26.7% | 18.9% | 15.3% | -27.9% (active) | 29.3% | 64.7% | 35.2% | 35.4% | -8.59% (active) | 5.03% (active) | 13.6% | -5.85% (active) |
| CCNCc1ccc(O)c2ncccc12 | 15.4% | 25.1% | 34% | 18.1% | 5.97% (active) | 22.7% | 35.3% | 59.5% | 27.3% | 29% | 19% | 24.2% | 23% | 64.7% | 17.8% | 27.9% | 46% | 37.7% | 39.9% | 27.3% |
| COc1cc2c(cc1O)[C@@]1(C)[C@H](c3ccccc3Br)OC(=O)N1CC2 | 89.8% | 82% | 87.6% | 85.3% | 91.9% | 83.2% | 92.5% | 89.6% | 83% | 90.8% | 86.6% | 67.1% | 88.2% | 121% | 76.6% | 107% | 111% | 94.1% | 97.9% | 83.8% |
| CC[C@H](CC[C@@H](C)[C@H]1CC[C@H]2[C@@H]3CC[C@@H]4CC(=O)/C(=C\c5ccncc5)C[C@]4(C)[C@H]3CC[C@]12C)C(C)C | 105% | 99.6% | 102% | 90.4% | 107% | 111% | 93.8% | 83% | 107% | 104% | 87.5% | 92.2% | 100% | 104% | 110% | 99.7% | 104% | 106% | 98.8% | 104% |
| COc1cc(C2=NN(C(C)=O)C(c3ccc(N(C)C)cc3)C2)cc(OC)c1OC (stereo not given) | 90% | 94.7% | 86.4% | 79.6% | 109% | 91.8% | 15.3% | 76% | 14.6% | 80.8% | 83.9% | 99.1% | 95.3% | 82.3% | 96.7% | 110% | 76.7% | 124% | 84.7% | 99.2% |
| CN(C)c1ccc(C(=NO)c2ccc(N(C)C)cc2)cc1 | -23% (active) | 50.8% | 45.5% | 67.1% | 56.6% | 50.9% | 24.1% | 31.3% | 38.3% | 31.7% | 12.7% | 49.5% | 39.4% | 81.4% | 71.3% | 57.7% | 51.9% | -15.1% (active) | 51.1% | 13.4% |
